PubChem BioAssay (NCI)
This is part of a sample that, as a whole, favours compounds with a hit. Of some 83,000 tested, about 20% had one in any assay.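 Compound tested at a single concentration for 48 hours in 96-well plates; a percent growth value below 10 was scored as active.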 Values without a mark were called inactive. The source made the active and inactive calls.

How the values were obtained:
Assay in all cases: NCI-60 one-dose screen, 48 h (100 = growth as untreated, 0 = no growth, -100 = all killed)
Settings in all cases: 10 µM unless noted
[1] = tested on: HCT-15 colon
[2] = tested on: HT29 colon
[3] = tested on: SNB-75 CNS
[4] = tested on: SNB-19 CNS
[5] = tested on: U251 CNS
[6] = tested on: PC-3 prostate
[7] = tested on: SK-MEL-5 melanoma
[8] = tested on: UACC-62 melanoma
[9] = tested on: LOX IMVI melanoma
[10] = tested on: SK-MEL-28 melanoma

Structure (SMILES)	growth [1] [%]	growth [2] [%]	growth [3]	growth [4]	growth [5]	growth [6]	growth [7]	growth [8]	growth [9]	growth [10] [%]
CC(C)(CNC1CCCCC1)OC(=O)c1ccccc1	97.7	95.5	105%	103%	100%	91.6%	97.7%	106%	96.7%	114
CCCCN(CCCC)CCCNc1c2c(nc3ccc(Cl)cc13)CCCC2	74.2	45.7	88.4%	102%	101%	95.5%	106%	108%	90.4%	108
CC1=NN(c2cccc(Cl)c2)C(=O)/C1=C\c1cn(-c2nc(N3CCOCC3)nc(N3CCOCC3)n2)c2ccccc12	107	95.4	86.4%	103%	110%	93%	101%	103%	95.7%	116
COc1ccc(-c2nc(SCC(C)C)nc(Nc3ccccc3)c2C#N)cc1	83.4	78.9	89%	81.3%	50.5%	86.9%	96.7%	88.1%	80.1%	112
O=C(N/N=C/c1ccccc1Cl)c1cccc2ccccc12	102	105	83.1%	98.3%	98.4%	99.6%	104%	99.8%	103%	95.4
CC1(C)Oc2cc3oc(=O)ccc3cc2C[C@@H]1OCCOS(=O)(=O)c1ccc(C#N)cc1	92.7	97.2	93.4%	96.5%	101%	87.3%	93.6%	87.1%	97.6%	101
N#CC1=C(N2CCOCC2)NC2c3ccccc3Sc3ccccc3N2C1=N (stereo not given)	104	104	94.1%	107%	98.7%	88.8%	90.3%	87.4%	94.2%	93.9
CC(=O)c1nn(-c2ccc(C)cc2)cc1C(=O)c1cc2c(ccc3ccccc32)oc1=O	99.3	92.4	66.4%	92.6%	104%	87.9%	95.6%	78.3%	90.5%	96.7
C[C@@H](c1ccc2c(c1)[nH]c1ccc(Cl)cc12)c1nc2ccc(Cl)cc2[nH]1	90.1	97.2	74.2%	91.7%	92.1%	84.4%	95%	76.6%	85.4%	99.8
O=C(N/N=C/c1cc(Cl)ccc1O)C(=O)N/N=C/c1cc(Cl)ccc1O	44.7	45.4	71.9%	82.6%	50%	56.1%	56.3%	64.7%	47.9%	93.2
C/C(=N\Nc1cccc(Cl)n1)c1ccccn1	23.5	26.2	36.6%	23.1%	14.5%	29.3%	-51.6% (active)	-24.1% (active)	0.322% (active)	14.2
OC(c1ccccc1)(c1ccccc1)C(F)(F)F	107	103	111%	113%	109%	88.4%	109%	102%	105%	117
CCOC(=O)C1CCCN1C(=O)C1(NC(C)=O)CCCC1 (stereo not given)	106	124	95.7%	125%	104%	95.6%	109%	121%	104%	114
COc1ccc2oc(=O)cc(CN3C(=O)S/C(=C\c4ccc(Cl)cc4)C3=O)c2c1	92.3	103	98.7%	99%	101%	91.8%	101%	83.1%	95.2%	101
CCS(=O)(=O)N[C@@H]1O[C@H](COC(C)=O)C(OC(C)=O)[C@H](OC(C)=O)C1OC(C)=O (stereo not given in full)	93.8	102	93.9%	115%	97.7%	102%	105%	110%	92.8%	108
CC(=O)c1ccc2c(c1)c1ccccc1n2C	102	91.1	82.5%	90.8%	94.8%	89.2%	103%	83.2%	97.1%	107
CCCCCCCCCCN1CC2CCCCC2C1 (stereo not given)	35	19.8	66.3%	79.7%	53.4%	48.4%	49%	89.4%	47.1%	90.6
Cc1cc2c(-c3nc4ccccc4[nH]3)c(O)c(O)cc2c(O)c1-c1c(C)cc2c(-c3nc4ccccc4[nH]3)c(O)c(O)cc2c1O	11.9	10.5	5.43% (active)	7.78% (active)	-58.7% (active)	6.02% (active)	-8.04% (active)	-16.6% (active)	-26.5% (active)	19.8
CCCCCCCCCCCCCCCCNC(=S)N/N=C/c1ccc(OC)cc1	108	102	113%	99.8%	97.9%	88.5%	99.9%	93.2%	108%	109
